# Laboratory results: PubChem BioAssay (NCI)
# Values joined by “and” are separate entries in the source; they are usually repeats but may differ in a detail not shown here. Identical values can stand only once. This is part of a sample that, as a whole, favours compounds with a hit. Of some 83,000 tested, about 20% had one in any assay.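 A percent growth of 40 corresponds to 60% growth inhibition; 0 means no net growth; -100 means all cells died. Active threshold: below 10.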 Unmarked numbers belong to inactive results. Active and inactive are the calls of the source.
# System: MDA-MB-468 breast
# Experiment: NCI-60 one-dose screen, 48 h (100 = growth as untreated, 0 = no growth, -100 = all killed)
# Details: 10 µM unless noted
row,Structure (SMILES),growth
1,COc1ccccc1/C=C/C=N/NC1=NC2C(S1)N(C)C(=O)N2c1ccccc1 (configuration not stated),38.5%
2,c1ccc(-n2nnnc2-c2cccc3ccccc23)cc1,-22.5% (active)
3,CCOc1ccc(C2N(c3cc(OC)c(OC)c(OC)c3)C(=O)C2(F)F)cc1 (configuration not stated),34.9%
4,CC(C)(C)NC(=O)C(OC(=O)C1CCc2cc(F)ccc2O1)c1ccccc1Cl (configuration not stated),105%
5,CC[C@H](Nc1ncnc(N)c1C(N)=O)c1nc2cccc(NCc3ccc(C(=O)NO)cc3)c2c(=O)n1-c1ccccc1,32.2%
6,Cc1nn(-c2ccccc2)c2c1N=c1s/c(=C\c3cn(-c4ccccc4)nc3-c3ccc(Cl)cc3)c(=O)n1C(C)N2 (configuration not stated),86.6%
7,[2H]C([2H])([2H])Oc1c(F)cccc1/C=C/C(=O)/C=C(O)/C=C/c1cccc(F)c1OC([2H])([2H])[2H],98.3%
8,CCOC(=O)C1=C(CSC(=S)N(C2CCCCC2)C2CCCCC2)N(C)C(=O)NC1c1ccccc1 (configuration not stated),47.3%
9,CCN(CC)c1ccc2cc(C(Nc3ccc(Cl)cc3)c3nnnn3C(C)(C)C)c(=O)oc2c1 (configuration not stated),109%
10,Cc1nn(-c2ccccc2)c2nc(CCl)[nH]c(=O)c12,26.6%
11,COC(=O)c1cc(N=C2NC(=O)/C(=C/C=C/c3ccccc3)S2)ccc1O,17.5%
12,COc1ccc(/C=N/Nc2nc3ccccc3s2)cc1,84.8%
13,O=CN/N=C/c1ccc(Cl)c([N+](=O)[O-])c1,-11.6% (active)
14,CCCCc1c(CCC)c(=N)c2ccccc2n1C,74.2%
15,c1ccc(-c2n(Cc3ccc4ccccc4n3)c3ccccc3[n+]2Cc2ccc3ccccc3n2)cc1,-34.3% (active)
16,CCOc1nc(-c2ccccc2)cc2c(O)c(C(=O)N/N=C/c3ccccc3O)[nH]c(=O)c12,88.6%
17,Nc1ccc2c3c(cccc13)-c1ccccc1-2,88.6%
18,Clc1ccc2c(NCCNc3nc(N4CCCC4)nc4ccccc34)ccnc2c1,-49.2% (active)
19,Cn1ccnc1C(=O)/C=C/c1ccc(NC(=O)c2c(F)c(F)c(F)c(F)c2F)cc1,92.1%

row,Structure (SMILES),growth
1,CCCCCCC/C=C/[C@H]1O[C@]2(O)C(=O)C=C3C[C@@H](O[C@@H]4O[C@H](CO)[C@@H](O)C(O)[C@@H]4O)C[C@@H]3[C@H]2C=C1C (some centres not stated),-3.04% (active)
2,O=S(=O)(Nc1cc(Sc2cccc3cccnc23)c(O)c2ccccc12)c1ccccc1,-42.6% (active)
3,COc1ccc(-c2nc3cc(Cl)c(Cl)cc3n2CC(=O)N=Nc2c(O)[nH]c3ccccc23)cc1,60.6%
4,O=c1ssc(Cl)c1-c1ccccc1,97.3%
5,COc1cc(OC)c(NC(=O)n2ncc3cc(Nc4ncnc5ccccc45)ccc32)cc1Cl,-5.26% (active)
6,COc1ccc(/C=N/C2=C(C#N)C(c3ccccc3)c3c(ccc4ccccc34)O2)cc1 (configuration not stated),-3.92% (active)
7,CCCCOc1ccc(Nc2cc(Cl)ccc2C(=O)O)cn1,99.6% and 103%
8,N#Cc1ccc(C(=O)CSc2nccc(Nc3ccc(C(=O)O)cc3)n2)cc1,101%
9,COc1cccc(-c2nn(C(C)(C)C)cc2-c2ccnc(NCCCNS(=O)(=O)c3ccc(C)cc3)c2)c1,104%
10,COc1cc(/C=C2\CN(C)C/C(=C\c3cc(CN4CCOCC4)c(O)c(OC)c3)C2=O)cc(CN2CCOCC2)c1O,38.8%
11,COc1ccc(-c2cc(-c3cccc(Cl)c3)c(C#N)c(=O)[nH]2)c(OC)c1,113%
12,NC(=S)Cc1ccccc1,89.8%
13,O=C1CC(C(F)(F)F)=NN1C(=O)c1nn(-c2ccc(Cl)cc2)cc1O,116%
14,COc1ccc(C2=Cc3ccc(OC(C)=O)cc3OC2)cc1,67.4%
15,C=C1C(=O)O[C@H]2[C@H]1CC/C(C=Nc1ccc(C(F)(F)F)cc1N)=C\CC[C@@]1(C)O[C@@H]21,1.92% (active)
16,O=c1cc(CSc2nnc(SCc3cc(=O)oc4c3ccc3ccccc34)o2)c2ccc3ccccc3c2o1,110%
17,COc1cc2ccccc2cc1C(=O)NC(=S)Nc1ccc(-c2nc3ccccc3[nH]2)cc1,90.2%
18,COc1ccc(C2=CC(c3ccc(Oc4ccnc5cc(Cl)ccc45)c(OC)c3)c3c(nc(OC)[nH]c3=O)N2)cc1 (configuration not stated),61.4%
